Assay results from PubChem BioAssay (Tox21).
Unmarked numbers belong to inactive results. Inconclusive results are not listed. A call without a number means that no potency is given here. Activity calls are given as the source filed them. Unless noted, calls come from the whole dose curve.

How the values were obtained:
[1] = qHTS assay to identify small molecule antagonists of the sonic hedgehog signaling (Shh) pathway (AID 1259369); note: nearly all actives have a fitted effect of over 45% in size; note: potency is the fitted concentration of half-maximal effect
How it was run: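 Inhibition of Shh signalling is measured as reduced Gli1-response-element firefly luciferase output in an NIH/3T3-derived stable reporter clone stimulated with conditioned medium for 24hr.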

[2] = target: Estrogen receptor beta (Homo sapiens) (UniProt Q92731); experiment: qHTS assay to identify small molecule agonists of the estrogen receptor beta (ER-beta) signaling pathway (AID 1259377; active = well fitted activation curve with a large enough effect in the signal ratio in the repeat runs, not every such curve was filed as active; the % refers to the signal ratio; note: potency is the fitted concentration of half-maximal effect)
How it was run: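 Reporter cells (HEK293T, ER-beta-UAS-bla) receive compounds or DMSO after a 6 hr pre-incubation. They then incubate 16 hr at 37C/5% CO2, and fluorescence from LiveBLAzer B/G substrate is measured after 2 hours at room temperature.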

[3] = target: Estrogen receptor beta (Homo sapiens) (UniProt Q92731); experiment: qHTS assay to identify small molecule antagonists of the estrogen receptor beta (ER-beta) signaling pathway (AID 1259378; active = well fitted inhibition curve with a large enough effect in the signal ratio in the repeat runs, not every such curve was filed as active; the % refers to the signal ratio; note: potency is the fitted concentration of half-maximal effect)
How it was run: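 ER-beta-UAS-bla HEK293T cells in 2% charcoal-stripped FBS medium treated with compound plus 1nM final 17-beta-estradiol for 16 hr at 37C. Beta-lactamase reporter read by FRET substrate fluorescence after 2 hours at room temperature.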

[4] = qHTS assay to identify small molecule agonists of the estrogen receptor beta (ER-beta) signaling pathway - cell viability counter screen (AID 1259380; active = well fitted curve in the direction sought with a large enough effect in the repeat runs; an effect the other way counts as inactive or inconclusive; note: nearly all actives have a fitted effect of over 30% in size; note: potency is the fitted concentration of half-maximal effect)
How it was run: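 Same-well viability counter screen. Cells: ER-beta-UAS-bla HEK293T, plated 6 hr before compound, in 2% charcoal-stripped FBS. Compound exposure 16 hr, 37C; viability by CellTiter-Glo luminescence after 30 min at room temperature.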

[5] = qHTS assay to identify small molecule antagonists of the estrogen receptor beta (ER-beta) signaling pathway - cell viability counter screen (AID 1259382; active = well fitted curve in the direction sought with a large enough effect in the repeat runs; an effect the other way counts as inactive or inconclusive; note: series mostly up to about 92 µM; nearly all actives have a fitted effect of over 55% in size)
How it was run: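 Following a 6 hr plating period, HEK293T cells carrying a UAS-driven beta-lactamase reporter under ER-beta control received compounds and 1nM E2 (final). After 16 hr at 37C and 2 hr substrate loading, CellTiter-Glo luminescence indicated viability.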

[6] = target: Estrogen receptor (Homo sapiens) (UniProt P03372); experiment: qHTS assay to identify small molecule agonists of the estrogen receptor alpha (ER-alpha) signaling pathway in the presence of an antagonist (AID 1259383); note: nearly all actives have a fitted effect of over 15% in size; note: potency is the fitted concentration of half-maximal effect; for activation: top concentration of the series differs between compounds
How it was run: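 Cells are hormone-deprived for 5 days (charcoal-stripped FBS, no phenol red), plated for 24hr, spiked with 10.0nM ICI-182,780, then dosed at 15 concentrations. After 22hr at 37C, ONE-Glo luminescence reports ERE-luciferase activity.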

[7] = qHTS assay to identify small molecule agonists or antagonists of the thyroid stimulating hormone receptor (TSHR) signaling pathway - wild type cell line counter screen (AID 1259384)
How it was run: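 Wild-type Hek293 cells, 800/well, 18 h at 37C, then compound with Ro20-1724 for 30 min RT. cAMP by HTRF (cAMP-d2/anti-cAMP cryptate), 1 h RT, fluorescence read. 15 concentrations, triplicates.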

[8] = target: Thyrotropin receptor (Homo sapiens) (UniProt P16473); experiment: qHTS assay to identify small molecule antagonists of the thyroid stimulating hormone receptor (TSHR) signaling pathway (AID 1259385); note: nearly all actives have a fitted effect of over 20% in size; note: potency is the fitted concentration of half-maximal effect
How it was run: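 TSHR-HEK293 cells (800/well) plated 18 h, then compounds with Ro20-1724 and TSH at 1.5 ng/mL final, 30 min at room temperature. cAMP quantified by HTRF (cAMP-d2/anti-cAMP-cryptate, 1 h); 15 concentrations in triplicate.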

[9] = target: Progesterone receptor (Homo sapiens) (UniProt P06401); experiment: qHTS assay to identify small molecule agonists of the progesterone receptor (PR) signaling pathway (AID 1346784); note: nearly all actives have a fitted effect of over 30% in size
How it was run: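 Reporter assay, GripTite PR-UAS-bla HEK 293T cells: 16 hr exposure to DMSO-dissolved compounds at 37C, 5% CO2, in steroid-depleted (2% charcoal-stripped FBS) medium; beta-lactamase measured by FRET fluorescence.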

[10] = qHTS assay to identify small molecule antagonists of the progesterone receptor (PR) signaling pathway - cell viability counter screen (AID 1346798; active = well fitted curve in the direction sought with a large enough effect in the repeat runs; an effect the other way counts as inactive or inconclusive; note: series mostly up to about 92 µM; nearly all actives have a fitted effect of over 50% in size)
How it was run: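 In the same plates used for the beta-lactamase readout, cell viability of compound- and R5020-treated PR-UAS-bla HEK293T cells (16 hr, 37C) was assessed by CellTiter-Glo luminescence.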

[11] = qHTS assay to identify small molecule agonists of the progesterone receptor (PR) signaling pathway - cell viability counter screen (AID 1346799); note: nearly all actives have a fitted effect of over 45% in size
How it was run: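 Multiplexed viability read: CellTiter-Glo luminescence, 30 min RT, following LiveBLAzer FRET measurement on PR-UAS-bla HEK293T cells exposed to compounds 16 hr.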

[12] = qHTS assay to identify small molecule antagonists of the TGF-beta/Smad signaling pathway - cell viability counter screen (AID 1346824; active = well fitted curve in the direction sought with a large enough effect in the repeat runs; an effect the other way counts as inactive or inconclusive; note: nearly all actives have a fitted effect of over 50% in size)
How it was run: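 SBE-bla HEK 293T cells, incubated overnight, then compound plus 0.25 ng/mL TGF-beta1 (stock added) for 5 hr at 37 C. Viability was read in the same wells by CellTiter-Glo luminescence after 30 min at room temperature.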

[13] = qHTS assay to identify small molecule agonists of the TGF-beta/Smad signaling pathway - cell viability counter screen (AID 1346829; active = well fitted curve in the direction sought with a large enough effect in the repeat runs; an effect the other way counts as inactive or inconclusive; note: top concentration of the series differs between compounds; nearly all actives have a fitted effect of over 45% in size)
How it was run: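 Luminescence from CellTiter-Glo, read after a 30 min room-temperature incubation, gives cell viability of SBE-bla HEK 293T cells treated 5 hr with compounds at 37 C.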

[14] = qHTS assay to identify small molecule agonists of the TGF-beta/Smad signaling pathway (AID 1346859; active = well fitted activation curve with a large enough effect in the signal ratio in the repeat runs, not every such curve was filed as active; the % refers to the signal ratio; note: series mostly up to about 77 µM)
How it was run: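 Screening used HEK 293T SBE-bla cells at 4,000/well. Test agents: 5 hr, 37 C. Detection: FRET substrate, 2 hr RT, then excitation 405 nm with emissions at 460 and 530 nm.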

[15] = target: Thyrotropin-releasing hormone receptor (Homo sapiens) (UniProt P34981); experiment: qHTS assay to identify small molecule antagonists of the thyrotropin-releasing hormone receptor (TRHR) signaling pathway (AID 1346877; active = well fitted inhibition curve with a large enough effect in the repeat runs, not every such curve was filed as active; note: series mostly up to about 51 µM)
How it was run: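 Cells (TRHR-HEK293) are plated and kept 18 h at 37 °C/5% CO2. A calcium-sensitive dye is added for 2 h, compound follows for 5 min at room temperature, and TRH is then given at 1 nM final.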

[16] = target: Thyrotropin-releasing hormone receptor (Homo sapiens) (UniProt P34981); experiment: qHTS assay to identify small molecule agonists of the thyrotropin-releasing hormone receptor (TRHR) signaling pathway (AID 1346891); note: series mostly up to about 58 µM
How it was run: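 Readout was intracellular calcium fluorescence in TRHR-Hek293 cells. Cells were incubated 18 h, dye-loaded 2 h at 37 °C, and treated with compound in agonist mode.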

[17] = qHTS assay to identify small molecule agonists of the androgen receptor (AR) signaling pathway in the presence of an antagonist - cell viability counter screen (AID 1259379; active = well fitted curve in the direction sought with a large enough effect in the repeat runs; an effect the other way counts as inactive or inconclusive;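 note: MDA-kb2 human breast cancer cells carrying an MMTV luciferase reporter; series mostly up to about 92 µM; nearly all actives have a fitted effect of over 25% in size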)
How it was run: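 Fluorescence from CellTiter-Fluor, added after 15 hr and read 1 hr later, gave cell viability. Cells were MDA-kb2 exposed to compounds (15 concentrations) in the presence of 3.0uM nilutamide at 37C, 0% CO2.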

[18] = qHTS assay to identify small molecule agonists of the estrogen receptor alpha (ER-alpha) signaling pathway in the presence of an antagonist - cell viability counter screen (AID 1259386; active = well fitted curve in the direction sought with a large enough effect in the repeat runs; an effect the other way counts as inactive or inconclusive;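 note: cells exposed to compounds for 22 h at 37 °C before the viability read; nearly all actives have a fitted effect of over 30% in size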; note: potency is the fitted concentration of half-maximal effect)
How it was run: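 Cells are starved of estrogens for 5 days in charcoal-stripped serum, seeded for 24hr and co-treated with ICI-182,780 (10.0nM final) and test compounds. After 22hr at 37C, viability is read as CellTiter-Fluor fluorescence.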

[19] = target: Progesterone receptor (Homo sapiens) (UniProt P06401); experiment: qHTS assay to identify small molecule antagonists of the progesterone receptor (PR) signaling pathway (AID 1346795; active = well fitted inhibition curve with a large enough effect in the signal ratio in the repeat runs, not every such curve was filed as active; the % refers to the signal ratio)
How it was run: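 Stimulus R5020 at 1 nM final; cells HEK293T PR-UAS-bla; medium with 2% charcoal-stripped FBS; compound exposure 16 hr at 37C, 5% CO2; detection by FRET beta-lactamase substrate, 2 hr, room temperature.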

[20] = target: Androgen receptor (Homo sapiens) (UniProt P10275); experiment: qHTS assay to identify small molecule agonists of the androgen receptor (AR) signaling pathway in the presence of an antagonist (AID 1259381); note: nearly all actives have a fitted effect of over 15% in size
How it was run: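 Cells are MDA-kb2 (human breast carcinoma, MMTV-luc, AR/GR responsive). Nilutamide is present at 3.0uM final throughout; compounds are added at 15 concentrations and incubated 16hr at 37C before ONE-Glo luminescence detection.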

Chain of Progesterone receptor (Homo sapiens) (P06401 whole entry, looked up): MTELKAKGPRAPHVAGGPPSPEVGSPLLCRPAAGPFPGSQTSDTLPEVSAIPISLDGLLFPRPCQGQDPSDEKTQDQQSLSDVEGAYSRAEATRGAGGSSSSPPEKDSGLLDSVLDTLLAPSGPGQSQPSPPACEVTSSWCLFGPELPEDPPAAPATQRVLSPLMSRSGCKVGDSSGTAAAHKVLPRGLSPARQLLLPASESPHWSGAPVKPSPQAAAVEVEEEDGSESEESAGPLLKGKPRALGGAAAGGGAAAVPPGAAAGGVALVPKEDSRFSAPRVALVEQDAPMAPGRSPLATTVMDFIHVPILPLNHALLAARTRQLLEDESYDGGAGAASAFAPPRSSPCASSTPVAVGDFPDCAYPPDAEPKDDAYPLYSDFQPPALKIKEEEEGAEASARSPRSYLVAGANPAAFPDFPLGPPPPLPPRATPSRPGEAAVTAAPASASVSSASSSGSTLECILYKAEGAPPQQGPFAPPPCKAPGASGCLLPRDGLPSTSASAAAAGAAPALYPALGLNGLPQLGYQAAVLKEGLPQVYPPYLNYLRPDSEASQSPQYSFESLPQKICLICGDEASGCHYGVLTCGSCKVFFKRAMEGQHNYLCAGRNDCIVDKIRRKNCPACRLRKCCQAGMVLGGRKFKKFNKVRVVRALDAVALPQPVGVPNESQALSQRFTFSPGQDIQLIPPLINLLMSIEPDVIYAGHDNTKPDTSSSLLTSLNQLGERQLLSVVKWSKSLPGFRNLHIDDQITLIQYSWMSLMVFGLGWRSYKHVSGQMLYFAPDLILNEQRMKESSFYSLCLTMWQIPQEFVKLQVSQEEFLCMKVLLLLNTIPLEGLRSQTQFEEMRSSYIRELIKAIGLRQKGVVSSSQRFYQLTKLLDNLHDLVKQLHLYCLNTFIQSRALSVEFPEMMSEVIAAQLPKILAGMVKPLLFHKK
Chain of Thyrotropin-releasing hormone receptor (Homo sapiens) (P34981 whole entry, looked up): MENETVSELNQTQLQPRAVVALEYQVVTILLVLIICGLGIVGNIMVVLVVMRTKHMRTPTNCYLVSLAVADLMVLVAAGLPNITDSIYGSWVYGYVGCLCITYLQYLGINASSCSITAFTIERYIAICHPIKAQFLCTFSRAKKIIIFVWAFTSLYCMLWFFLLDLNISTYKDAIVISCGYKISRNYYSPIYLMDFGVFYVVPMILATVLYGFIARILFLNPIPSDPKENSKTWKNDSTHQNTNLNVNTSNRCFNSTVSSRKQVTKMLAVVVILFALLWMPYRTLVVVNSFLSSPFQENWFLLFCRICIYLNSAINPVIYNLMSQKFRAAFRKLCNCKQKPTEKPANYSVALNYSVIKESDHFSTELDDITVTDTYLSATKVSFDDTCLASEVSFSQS
Chain of Thyrotropin receptor (Homo sapiens) (P16473 whole entry, looked up): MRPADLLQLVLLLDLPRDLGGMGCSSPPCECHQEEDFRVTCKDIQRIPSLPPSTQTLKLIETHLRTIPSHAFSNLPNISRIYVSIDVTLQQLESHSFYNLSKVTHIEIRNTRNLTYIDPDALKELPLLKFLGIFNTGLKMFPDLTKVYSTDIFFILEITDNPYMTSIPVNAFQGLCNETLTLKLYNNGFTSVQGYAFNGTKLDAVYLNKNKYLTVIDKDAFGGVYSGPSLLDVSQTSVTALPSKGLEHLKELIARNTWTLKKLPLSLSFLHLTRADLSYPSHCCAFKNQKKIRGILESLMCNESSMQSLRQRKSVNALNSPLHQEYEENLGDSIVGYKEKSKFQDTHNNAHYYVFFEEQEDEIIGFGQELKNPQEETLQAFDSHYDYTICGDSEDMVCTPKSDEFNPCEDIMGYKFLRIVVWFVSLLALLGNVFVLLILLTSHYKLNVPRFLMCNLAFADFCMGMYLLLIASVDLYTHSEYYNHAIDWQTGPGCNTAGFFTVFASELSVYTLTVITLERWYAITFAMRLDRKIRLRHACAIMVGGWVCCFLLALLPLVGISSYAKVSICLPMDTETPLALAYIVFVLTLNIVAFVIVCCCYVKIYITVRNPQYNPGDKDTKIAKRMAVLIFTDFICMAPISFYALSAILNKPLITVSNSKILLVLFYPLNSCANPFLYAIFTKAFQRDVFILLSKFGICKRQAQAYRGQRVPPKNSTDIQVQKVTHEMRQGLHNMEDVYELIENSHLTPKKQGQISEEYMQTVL
Chain of Androgen receptor (Homo sapiens) (P10275 whole entry, looked up): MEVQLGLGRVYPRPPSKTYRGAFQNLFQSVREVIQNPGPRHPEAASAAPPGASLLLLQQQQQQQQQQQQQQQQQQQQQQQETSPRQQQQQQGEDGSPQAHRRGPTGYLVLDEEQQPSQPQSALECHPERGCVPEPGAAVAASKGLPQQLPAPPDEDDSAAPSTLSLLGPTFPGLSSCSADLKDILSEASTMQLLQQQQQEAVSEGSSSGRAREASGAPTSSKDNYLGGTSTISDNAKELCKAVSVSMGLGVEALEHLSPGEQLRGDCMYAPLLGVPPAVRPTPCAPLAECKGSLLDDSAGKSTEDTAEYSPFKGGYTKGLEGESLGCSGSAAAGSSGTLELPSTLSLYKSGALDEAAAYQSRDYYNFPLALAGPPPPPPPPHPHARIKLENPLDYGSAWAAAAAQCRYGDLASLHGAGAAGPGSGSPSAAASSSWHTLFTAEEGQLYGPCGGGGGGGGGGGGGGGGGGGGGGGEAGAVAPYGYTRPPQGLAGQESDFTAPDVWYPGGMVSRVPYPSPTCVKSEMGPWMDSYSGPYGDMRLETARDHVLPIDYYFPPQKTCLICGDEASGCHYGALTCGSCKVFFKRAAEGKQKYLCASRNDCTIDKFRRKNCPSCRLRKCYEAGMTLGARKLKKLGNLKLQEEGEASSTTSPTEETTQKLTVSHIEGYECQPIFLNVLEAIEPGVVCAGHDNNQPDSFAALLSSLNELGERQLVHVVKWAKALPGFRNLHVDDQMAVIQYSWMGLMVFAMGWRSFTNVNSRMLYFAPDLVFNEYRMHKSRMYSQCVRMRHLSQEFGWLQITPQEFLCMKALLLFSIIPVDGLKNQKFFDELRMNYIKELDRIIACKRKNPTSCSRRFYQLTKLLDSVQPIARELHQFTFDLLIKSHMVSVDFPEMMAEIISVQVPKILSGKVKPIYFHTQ
Chain of Estrogen receptor (Homo sapiens) (P03372 whole entry, looked up): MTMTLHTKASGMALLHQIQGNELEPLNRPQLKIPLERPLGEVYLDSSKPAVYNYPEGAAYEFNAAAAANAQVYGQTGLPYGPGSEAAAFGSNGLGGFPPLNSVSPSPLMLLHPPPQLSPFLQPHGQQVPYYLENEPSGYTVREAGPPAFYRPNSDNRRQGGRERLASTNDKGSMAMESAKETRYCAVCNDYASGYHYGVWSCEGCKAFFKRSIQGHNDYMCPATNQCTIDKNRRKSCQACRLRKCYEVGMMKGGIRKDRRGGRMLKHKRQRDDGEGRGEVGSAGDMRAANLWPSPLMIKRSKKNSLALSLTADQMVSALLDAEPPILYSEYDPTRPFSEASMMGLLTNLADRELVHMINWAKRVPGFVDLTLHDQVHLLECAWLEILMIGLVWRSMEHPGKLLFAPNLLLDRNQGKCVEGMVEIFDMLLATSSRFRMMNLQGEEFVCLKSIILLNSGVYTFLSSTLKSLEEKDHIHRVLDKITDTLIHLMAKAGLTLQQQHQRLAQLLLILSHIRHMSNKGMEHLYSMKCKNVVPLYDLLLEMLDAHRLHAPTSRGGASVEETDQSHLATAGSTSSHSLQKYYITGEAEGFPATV
Chain of Estrogen receptor beta (Homo sapiens) (Q92731 whole entry, looked up): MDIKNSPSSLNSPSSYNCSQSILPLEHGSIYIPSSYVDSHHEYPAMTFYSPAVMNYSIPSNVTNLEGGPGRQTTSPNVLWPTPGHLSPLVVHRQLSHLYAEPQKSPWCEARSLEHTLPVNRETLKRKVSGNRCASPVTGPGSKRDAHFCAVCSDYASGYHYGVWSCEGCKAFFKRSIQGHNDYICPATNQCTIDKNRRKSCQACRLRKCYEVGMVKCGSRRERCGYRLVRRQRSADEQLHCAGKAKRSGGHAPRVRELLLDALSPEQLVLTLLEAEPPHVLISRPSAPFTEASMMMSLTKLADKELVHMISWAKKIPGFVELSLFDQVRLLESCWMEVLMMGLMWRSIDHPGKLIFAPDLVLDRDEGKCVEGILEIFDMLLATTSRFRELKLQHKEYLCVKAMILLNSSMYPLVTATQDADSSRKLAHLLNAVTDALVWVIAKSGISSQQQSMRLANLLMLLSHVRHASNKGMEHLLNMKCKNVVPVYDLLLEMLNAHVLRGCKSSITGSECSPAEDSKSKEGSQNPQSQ

Row | Compound | Potency [1] | Potency [2] | Potency [3] | Potency [4] | Potency [5] | Potency [6] | Potency [7] | Potency [8] | outcome [9] | Potency [10] | Potency [11] | Potency [12] | Potency [13] | outcome [14] | outcome [15] | Potency [16] | Potency [17] | Potency [18] | Potency [19] | Potency [20]
1 | Nc1cnn([C@@H]2O[C@H](CO)[C@@H](O)[C@H]2O)c(=O)n1 | inactive | inactive | 27.3 µM (active) | inactive | inactive | inactive | inactive | inactive | inactive | inactive | inactive | inactive | inactive | inactive | inactive | inactive |  |  |  | 
2 | Cc1ccc2c(ccc3ccccc32)c1 | inactive | inactive |  | inactive | inactive | inactive | inactive |  | inactive | inactive | inactive | inactive | inactive |  | inactive | inactive | inactive | inactive |  | 
3 | CC[C@H](C)[C@H](N)C(=O)O | inactive |  | inactive | inactive | inactive | inactive | inactive | inactive | inactive |  | inactive | inactive | inactive | inactive | inactive | inactive | inactive | inactive | inactive | 
4 | CC[C@@H]1C[C@H](N(Cc2cc(C(F)(F)F)cc(C(F)(F)F)c2)C(C)=O)c2cc(C(F)(F)F)ccc2N1C(=O)OC(C)C | 9.69 µM (active) | inactive |  | inactive | inactive | inactive |  |  | inactive | inactive | inactive | inactive | inactive | inactive | inactive | inactive | inactive | inactive |  | 
5 | C#CCOC(=O)[C@@H](C)Oc1ccc(Oc2ncc(Cl)cc2F)cc1 | inactive | inactive |  |  | inactive | inactive | inactive | inactive | inactive | inactive |  | inactive | inactive | inactive | inactive | inactive | inactive | inactive | inactive | 
6 | O=S1(=O)c2cccc3cccc(c23)N1CCCN1CCN(c2ccc(F)cc2)CC1 | inactive | inactive |  |  | inactive | inactive | inactive | inactive | inactive |  |  | inactive | inactive | inactive | inactive | inactive | inactive | inactive |  | 
7 | CCCCCC(CO)CCC (stereo unspecified) | inactive | inactive | inactive |  | inactive |  |  | inactive | inactive | inactive | inactive | inactive |  | inactive | inactive | inactive | inactive | inactive | inactive | 
8 | CC(C)(Oc1ccc(Cl)cc1)C(=O)OCCCOC(=O)C(C)(C)Oc1ccc(Cl)cc1 | inactive | inactive | inactive | inactive | inactive | inactive | inactive | 29.8 µM (active) | inactive | inactive | inactive | inactive | inactive | inactive | inactive | inactive |  | inactive | inactive | inactive
9 | C=C(C)C(=O)OC(C)C | inactive |  | inactive | inactive | inactive | inactive |  | inactive | inactive |  | inactive | inactive | inactive | inactive | inactive | inactive | inactive | inactive |  | inactive
10 | O=[N+]([O-])c1cc[n+]([O-])cc1 | 30.6 µM (active) |  | 43.3 µM (active) | 27.3 µM (active) |  | inactive | inactive |  |  |  |  |  | inactive | inactive | inactive | inactive | inactive | 68.6 µM (active) |  | inactive
11 | CCCCCCc1ccc(N)cc1 | inactive | inactive |  | 27.3 µM (active) | inactive | inactive | inactive | inactive | inactive | inactive | inactive | inactive | inactive |  | inactive | inactive | inactive | inactive | inactive | inactive
12 | CCCCOC(=O)/C=C\C(=O)OCCCC | inactive | inactive |  |  | inactive | inactive | inactive | inactive | inactive | inactive |  | inactive | inactive | inactive | inactive | inactive | inactive | inactive | inactive | 
13 | CC(C)(C)C(=O)OCOP(=O)(COCCn1cnc2c(N)ncnc21)OCOC(=O)C(C)(C)C | 2.98 µM (active) | inactive | inactive | 9.44 µM (active) | inactive |  | inactive | inactive | inactive |  |  | inactive |  | inactive |  |  |  | inactive |  | 
14 | CCN(CC)C(C)CN1c2ccccc2Sc2ccccc21 (stereo unspecified) | inactive |  | inactive | inactive | inactive | inactive | inactive | inactive | inactive | inactive | inactive | inactive | inactive | inactive |  |  | inactive | inactive |  | 
15 | CC1(C)CCC(C)(C)c2cc(NC(=O)c3ccc(C(=O)O)cc3)ccc21 | inactive | inactive | 18.8 µM (active) |  | inactive |  | inactive | inactive | inactive |  |  | inactive | inactive |  |  |  | inactive | inactive |  | 
16 | Oc1ccc(Sc2ccc(O)cc2)cc1 | 20.3 µM (active) | 6.42 µM (active) |  |  | inactive | 14.4 µM (active) |  |  |  |  |  | inactive | inactive |  | inactive | inactive | inactive | inactive |  | 
17 | CCN(CC)CCOC(=O)C1(c2ccccc2)CCCC1 | inactive | inactive | inactive | inactive | inactive | inactive | inactive | inactive | inactive | inactive | inactive | inactive | inactive | inactive | inactive | inactive |  |  | inactive | inactive
18 | O=[N+]([O-])c1cccc(Cl)c1Cl | inactive |  | inactive | inactive | inactive | inactive | inactive | inactive | inactive |  | inactive | inactive | inactive | inactive | inactive | inactive | inactive | inactive | inactive | 
